# Laboratory results as given in PubChem BioAssay (NCI).
# The panel holds about 83,000 compounds, 20% with a hit somewhere; the sample as a whole holds those more often.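 Note: values are percent growth. 100 is the growth of untreated cells, values between 100 and 0 indicate rising inhibition; between -100 and 0 indicates cell death.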 Values without a mark were called inactive. Calls of active or inactive are those of the source.
# Test system: OVCAR-3 ovarian
# Assay: NCI-60 one-dose screen, 48 h (100 = growth as untreated, 0 = no growth, -100 = all killed)
# Conditions: 10 µM unless noted
# Description: Growth inhibition of the OVCAR-3 human tumor cell line is measured as a screen for anti-cancer activity. Cells are grown in 96 well plates and exposed to the test compound for 48 hours. Compounds are tested at a single concentration, which is 10^-5 M for most compounds. The reported endpoint is percent growth (GI% or GIPRCNT), where numbers from 0 - 100% represent growth inhibition, and numbers from -100% - 0 represent cell death. For example, a value of 40 represents 60% growth inhibition. A value of 0 means no net growth occurred over the course of the experiment. A value of -40 indicates 40% of cells at the beginning of the experiment died by the end of the experiment. A value of -100 means all cells are dead at the end of the experiment.
# NCI-60 Human Tumor Cell Lines Screen was performed using the standard one-dose NCI protocol, which is described in more detail at https://dtp.cancer.gov/discovery_development/nci-60/default.htm.
# Compounds with GIPRCNT values below 10 were considered active. Activity score was based on GIPRCNT using the following formula: […]
# Score is 0 for GIPRCNT values of 100 or above, 50 for GIPRCNT values of 0, and 100 for GIPRCNT values of -100.
row,SMILES,growth
1,O=c1[nH]nc(-c2ccc(Br)cc2)c2sc(NC(=S)Nc3ccc(Cl)cc3)nc12,104%
2,CC(C)NS(=O)(=O)c1cccc(-c2ccc3c4c(n(CCCN(C)C)c(=O)c3c2)-c2ccccc2C4=O)c1,110%
3,CCOC(=O)C(=Cc1c(-c2ccccc2)[nH]c2ccccc12)C(=O)OCC,38%
4,c1ccc(-c2n(Cc3ccc4ccccc4n3)cc[n+]2Cc2ccc3ccccc3n2)cc1,28.8%
5,COCCOCCOCc1n(Cc2ccc3ccccc3c2)c2ccccc2[n+]1Cc1ccc2ccccc2c1,7.16% (active)
6,Cc1ccccc1NC(=O)c1sc2nc(C)c(C(C)O)cc2c1N (stereo not given),27.8%
7,O=C1[C@@H](OS(=O)(=O)CC(F)(F)F)[C@H](c2ccc(F)cn2)N1c1cc2c3ccccc3ccc2c2ccccc12,49.3%
8,CCCCc1n(Cc2ccc3ccccc3n2)cc[n+]1Cc1ccc2ccccc2c1,5.59% (active)
9,CC(=O)c1ccc(NC(=O)CSc2nnc(-c3cc(-c4ccc(C)cc4)nc4ccccc34)o2)cc1,77.4%
10,CCOC(=O)CC[C@H](NC(=O)c1ccc(NC)c2ccccc12)C(=O)OCC,102%
11,Cc1c(Cl)cccc1NC(=O)c1sc2nc3c(cc2c1N)CN(Cc1ccccc1)CC3,0.716% (active)
12,COc1c(O)cc2oc3cc(O[C@@H]4OC(C)[C@@H](O)[C@H](O)C4O)c(CC=C(C)C)c(O)c3c(=O)c2c1CC=C(C)C (stereo not given in full),94.7%
13,Oc1c(CCl)cc(Cl)cc1Cc1cc(Cl)cc(Cc2cc(Cl)cc(CCl)c2O)c1O,19.2%
14,Cc1cc(C)cc(Nc2nccc(-c3c(-c4ccc(F)cc4)ncn3C3CCNCC3)n2)c1,5.97% (active)
15,CCOCCc1c(O)nc(SC)[nH]c1=O,186%
16,N#Cc1c(NC(=O)c2cccs2)[n+]([O-])c2cc(C(F)(F)F)ccc2[n+]1[O-],81.9%
17,CCOC(=O)c1c(C)nc2c(c1N)/C(=C/c1ccccn1)C(=O)N2Cc1ccccc1,-19% (active)
18,COC(=O)c1nc(-c2ccccc2)oc1S(=O)(=O)n1nc(C)cc1N,20.4%
19,CCc1c(C(=O)N[C@@H](C(=O)OCc2ccccc2)C(C)O)[nH]c2ccc(Cl)cc12 (stereo not given in full),29.4%
20,COCCc1n(Cc2ccc3ccccc3c2)c2ccccc2[n+]1Cc1ccc2ccccc2c1,-72.8% (active)

row,SMILES,growth
1,COc1ccc(Nc2nc(SCC(C)C)nc(-c3ccc(F)cc3)c2C#N)cc1,21%
2,N#CCNc1ccc(C(=O)O)cc1,110%
3,NCCCn1c2c(c3cc(-c4ccn[nH]4)ccc3c1=O)C(=O)c1ccccc1-2,59%
4,Cc1nc2sc(C(=O)Nc3ccccc3)c(N)c2cc1C(C)O (stereo not given),21.8%
5,COc1ccccc1N1CCN(CCCOc2ccc(C(=O)/C=C3/C(=O)Nc4ccccc43)cc2)CC1,66.1%
6,O=C1Nc2ccccc2C12C=C(c1ccccc1)Nc1c2c(-c2ccccc2)nn1-c1ccccc1 (stereo not given),70.3%
7,COc1cc(C2=NN(C(C)=O)C(c3cccc(Nc4ccnc5cc(C(F)(F)F)ccc45)c3)C2)cc(OC)c1OC (stereo not given),61.2%
8,C=C1C(=O)O[C@H]2[C@H]1CC/C(COC(=O)CCC(=O)OC/C1=C/CC[C@@]3(C)O[C@H]3[C@H]3OC(=O)C(=C)[C@@H]3CC1)=C\CC[C@@]1(C)O[C@@H]21,-11% (active)
9,Nc1c(C(=O)c2ccccc2)sc2nc(-c3cc4ccccc4o3)cc(-c3ccc(Cl)cc3)c12,85.1%
10,C=C(C)[C@@H]1CC[C@]2(C(=O)OCCCC[P+](c3ccccc3)(c3ccccc3)c3ccccc3)CC[C@]3(C)[C@H](CC[C@@H]4[C@@]5(C)CC[C@H](OC(=O)C(Cl)Cl)C(C)(C)[C@@H]5CC[C@]43C)[C@@H]12,-42.7% (active)
11,N#Cc1c(-c2ccc(Cl)cc2)cc(-c2cc3ccccc3o2)nc1SCC(=O)c1ccc(Cl)cc1,104%
12,O=S(=O)(O)c1ccc(N=NSc2ccc3ccccc3c2)cc1,98.6%
13,Cc1cccc(C)c1NCc1nnc(-c2ccco2)o1,94.8%
14,CCOc1ccccc1C(=O)/C=C/c1cc2ccccc2[nH]c1=O,-30.7% (active)
15,COc1ccc2c(c1)OC13Oc4cc(OC)ccc4C=C1CCCCC3=C2,108%
16,CC(=O)[C@@H]1CC[C@]2(C(=O)O)CC[C@]3(C)[C@H](CC[C@@H]4[C@@]5(C)Cc6c([nH]c7ccccc67)C(C)(C)[C@@H]5CC[C@]43C)[C@@H]12,54.1%
17,CCOC(=O)c1c(C)nc2c(c1N)CC(=O)N2CCc1ccccc1,35.4%
18,C=C1C(=O)O[C@H]2[C@H]1CC/C(COC(=O)c1c[nH]c3ccccc13)=C\CC[C@@]1(C)O[C@@H]21,-94.2% (active)
19,COC(=O)[C@]1(C)CCC[C@]2(C)[C@H]3C[C@H]4C(C(C)C)=C[C@]3(CC[C@H]21)[C@@H]1C(=O)N(CCC#N)C(=O)[C@@H]14,88.9%
20,CC1=C(CCCOC(=O)NCCCl)C2=C(C)C3(CC3)[C@@](C)(O)C(=O)C2=C1,2.71% (active)
